Source: PubChem BioAssay
A selection: hits, their analogues and other compounds. The true share with any hit is near 1.8%.
GSTO1 inh: inhibitors of recombinant GSTO1, primary screen, counter-screen for RBBP9 inhibitor project, biochemical, fluorescence polarization. Glutathione S-transferase omega-1 (Homo sapiens), P78417. activity-based probe fluorescence polarization. inhibition, % at 5.96 µM. actives 1.1% (n = 300,000). AID 1974, 2009;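 active = inhibition above the campaign mean inhibition plus 3 SD, cut at about 35% in these data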;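 also: 0% = GSTO1-1 with DMSO and 100% = wells lacking GSTO1-1 enzyme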
LYPLA2 inh: LYPLA2 inhibitors, primary screen, counter-screen for PME1 inhibitor project, biochemical, fluorescence polarization, FP-Rh probe ABPP; Acyl-protein thioesterase 2 (Homo sapiens), O95372; recombinant LYPLA2; inhibition, % at 5.9 µM; actives 0.38% (n = 320,000); AID 2177, 2009;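 active = inhibition above the screen-wide mean plus 3 SD, limit set per campaign, cut at about 26% in these data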;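 also: 0% = LYPLA2 with DMSO and 100% = wells lacking LYPLA2 enzyme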
Target sequence (O95372 whole entry, looked up): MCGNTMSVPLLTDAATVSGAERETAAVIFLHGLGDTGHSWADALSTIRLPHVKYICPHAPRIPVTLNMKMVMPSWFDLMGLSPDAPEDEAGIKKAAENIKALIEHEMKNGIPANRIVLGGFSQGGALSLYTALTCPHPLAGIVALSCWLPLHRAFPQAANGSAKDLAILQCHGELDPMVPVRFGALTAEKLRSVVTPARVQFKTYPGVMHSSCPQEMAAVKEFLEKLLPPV
PME-1 primary: PME-1 inhibitors via competitive probe labeling, primary screen, biochemical, fluorescence polarization, FP-Rh probe, HTS; Protein phosphatase methylesterase 1 (Homo sapiens), Q9Y570; actives 0.53% (n = 320,000); recombinant PME-1; AID 2130, 2009; inhibition, % at 5.9 µM;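 active = inhibition above the campaign mean of all compounds plus 3 SD, cut at about 26% in these data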;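 also: competitive labeling of PME-1 active site by serine hydrolase directed probe; 0% = PME-1 with DMSO and 100% = wells lacking PME-1 enzyme; inhibitors block probe labeling so polarization falls and inhibition rises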
Fam108B inh: mouse Fam108B serine hydrolase inhibitors, primary screen, counter-screen for RBBP9 inhibitor project, biochemical, fluorescence polarization | recombinant Fam108B, FP-Rh probe fluorescence polarization | inhibition, % at 9.51 µM | actives 0.33% (n = 300,000);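 active = inhibition above the screen mean inhibition plus 3 SD, computed separately per campaign, cut at about 18% in these data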;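 also: inhibitors lower polarization as less probe binds the enzyme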
PAD4 FP inh: human PAD4 inhibitors, primary screen, biochemical, fluorescence polarization, 1536-well format | actives 0.41% (n = 330,000) | inhibition, % at 6.36 µM | recombinant PAD4, RCA probe fluorescence polarization;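 active = percent inhibition above a cutoff equal to the mean of all tested compounds plus 3 SD, cut at about 15% in these data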;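 also: 0% = PAD4 with RCA probe and DMSO and 100% = probe without PAD4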
LYPLA1 inh: LYPLA1 inhibitors, primary screen, counter-screen for PME1 inhibitor project, biochemical, fluorescence polarization, FP-Rh probe ABPP; AID 2174, 2009; actives 0.16% (n = 320,000); inhibition, % at 5.9 µM; Acyl-protein thioesterase 1 (Homo sapiens), O75608; recombinant LYPLA1;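 active = inhibition above the mean of all tested compounds plus 3 SD, set per campaign, cut at about 14% in these data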;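 also: inhibitors block serine hydrolase probe labeling of LYPLA1 so polarization falls; 0% = enzyme with DMSO and 100% = wells lacking LYPLA1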
Target sequence (O75608 whole entry, looked up): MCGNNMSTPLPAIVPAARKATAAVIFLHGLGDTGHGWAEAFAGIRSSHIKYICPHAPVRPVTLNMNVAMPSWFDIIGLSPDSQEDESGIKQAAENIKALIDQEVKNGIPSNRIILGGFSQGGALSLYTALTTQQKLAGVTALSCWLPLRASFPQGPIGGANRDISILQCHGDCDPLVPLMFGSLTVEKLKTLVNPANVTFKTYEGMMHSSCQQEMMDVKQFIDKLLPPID
GSTO1 confirm: GSTO1 inhibitor hit confirmation, counter-screen for RBBP9 inhibitor project, biochemical, fluorescence polarization, triplicate; actives 54% (n = 2,400); shares compounds with GSTO1 inh; recombinant GSTO1, probe fluorescence polarization; inhibition, % at 5.96 µM;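 active = inhibition above the primary screen's cutoff, its mean inhibition plus 3 SD, cut at about 35% in these data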;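 also: loss of polarization as inhibitors block binding of rhodamine sulfonate ester activity probe; 0% = GSTO1 with DMSO and 100% = wells lacking GSTO1 enzyme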
GSTO1 recomb ABPP: inhibitors of purified human GSTO1, late-stage follow-up, biochemical, gel ABPP, SE-Rh probe, percent inhibition; shares compounds with GSTO1 inh; inhibition, % at 1 µM; AID 463110, 2010; actives 30% (n = 130); recombinant GSTO1, gel ABPP SE-Rh probe fluorescence;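 active = inhibition of the enzyme GSTO1 above about 75%, limit read from the data; inactive = inhibition below that limit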
Starred values were filed as active, the others as inactive; . = no result shown.

SMILES | GSTO1 inh | LYPLA2 inh | PME-1 primary | Fam108B inh | PAD4 FP inh | LYPLA1 inh | GSTO1 confirm | others
CC(C)[C@]1(c2ccc(Cl)cc2)ON(c2ccccc2C(F)(F)F)C1=O | . | 3 | -3 | . | -1 | 1 | .
COc1ccc2cc(/C(C)=N/NC(=S)Nc3cc(S(=O)(=O)N4CCOCC4)ccc3N3CCOCC3)ccc2c1 | -17 | -7 | -6 | -6 | -1 | -6 | .
COc1cccc(S(=O)(=O)Nc2ccc(C(=O)N3CCN(C(=O)c4ccco4)CC3)cc2)c1 | 2 | 1 | 3 | -2 | -1 | 0 | .
CCc1ccc(-c2nc(CCl)cs2)cc1 | 92* | 0 | -2 | 1 | 1 | 0 | 98* | GSTO1 recomb ABPP=81*
Cc1ccc(OCCn2cnc3cc([N+](=O)[O-])ccc3c2=O)cc1 | -20 | -2 | 0 | 0 | -5 | -3 | .
COC(=O)CCC(=O)OC1(C)C(=O)C2=CN(CC(C)C)C(c3ccc(OC)cc3)=CC2=C(Br)C1=O (stereo not given) | 59* | 8 | 5 | 1 | -6 | -2 | 53*
Oc1ccc(C=Nc2cccc3ccccc23)c(O)c1 | 38* | -1 | 9 | 0 | -21 | -5 | 32
O=C1S/C(=C\C=C\c2ccco2)C(=O)N1c1ccc(O)cc1 | 24 | -3 | -3 | 5 | -9 | -8 | .
CC(Sc1nc2ncc(Cl)cc2[nH]1)C(=O)c1c(N)n(C)c(=O)n(C)c1=O (stereo not given) | 74* | 1 | -1 | 0 | -8 | -2 | 6
O=C(NCCCN1CCOCC1)c1ccccc1N1C(=O)[C@@H]2Cc3c([nH]c4ccccc34)C(c3ccc(F)cc3)N2C1=O (stereo not given in full) | -16 | 2 | -6 | 0 | -1 | -3 | .
CCOC(=O)CC(NC(=O)C(CC)c1ccccc1)c1ccccc1Cl (stereo not given) | 0 | 2 | 9 | 4 | -1 | -1 | .
COc1ccccc1C(=O)Nc1ccnn1C1CCN(C(=O)c2ccoc2C)CC1 | -3 | 5 | 4 | 3 | -3 | -1 | .
CC(C)(C)c1ccc(/C=N/Nc2ccc(C(=O)O)cc2)cc1 | -3 | 14 | 13 | 3 | 1 | 0 | .
Cc1ccc(NC(=O)COC(=O)c2c(C)nn(-c3ccccc3)c2C)cc1 | . | 4 | -8 | . | 1 | -3 | .
COc1cc(OC)c(NS(=O)(=O)c2cc(C(=O)OC(C)C(=O)NC3CC3)c(Cl)cc2Cl)cc1Cl (stereo not given) | 46* | 4 | 11 | 0 | -2 | -3 | 66*
Cc1n[nH]c(=S)n1/N=C/c1c(O)ccc2ccccc12 | 59* | 2 | -2 | 7 | -7 | -2 | 8
CC(=O)c1ccc(OCc2cc(C(=O)N3CCC(Oc4ccccc4C)CC3)no2)cc1 | -6 | 13 | 0 | -3 | 0 | -2 | .
Cn1c(=O)oc2cc(S(=O)(=O)NC3CCCCCCC3)ccc21 | 43* | 7 | -1 | -3 | 5 | 3 | 39*
COC(=O)c1ccccc1NC(=O)c1cc2ncc(Br)cn2n1 | 0 | -5 | -2 | 12 | 4 | -3 | .
CN(Cc1ccc(Cl)s1)C(=O)CCl | 92* | 7 | -4 | 3 | 3 | 8 | 104* | GSTO1 recomb ABPP=70
C#CC(=O)N(c1cccc(OC)c1)C(C(=O)NC1CCCC1)c1cccs1 (stereo not given) | 76* | 6 | -2 | -3 | 6 | 1 | 76*
COc1ccc(NC(=O)Nc2ccc(C(C)C)cc2)cc1 | 18 | -2 | 0 | -2 | -1 | -1 | .
